Among the data in PubChem BioAssay (NCI) are growth values, retold here.

The structures appear in SMILES notation. This is part of a sample that, as a whole, favours compounds with a hit. Of some 83,000 tested, about 20% had one in any assay.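 Assay: single dose, 48 h. Readout: percent growth (0 = no net growth; negative = cell death). Active: <10.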 Values without a mark were called inactive. Active and inactive are the calls of the source.

Test systems include HCT-15 colon; HT29 colon; SNB-75 CNS; SNB-19 CNS; U251 CNS; PC-3 prostate; SK-MEL-5 melanoma; UACC-62 melanoma; LOX IMVI melanoma; SK-MEL-28 melanoma.
Holding throughout (test): NCI-60 one-dose screen, 48 h (100 = growth as untreated, 0 = no growth, -100 = all killed)
Common to all, as to details: 10 µM unless noted

For the molecule `CN1C(=O)N2CN3CCCN(C3)CN3C(=S)NC1C23` (stereo not given), the growth was 103% in the assay with HCT-15 colon; 95.2% in the assay on HT29 colon; 93.4% in the assay with SNB-75 CNS; 99.3% with SNB-19 CNS; 101% in the assay with U251 CNS; 98.4% in the assay with PC-3 prostate. The growth in the assay with SK-MEL-5 melanoma is 100%; in the assay on UACC-62 melanoma, 101%; in the assay on LOX IMVI melanoma, 98.7%; with SK-MEL-28 melanoma, 119%.
For `C[C@@H]1NC(=O)[C@H](Cc2ccccc2)N(Cc2cccnc2)C1=O`, the growth with HCT-15 colon is 103%; in the assay with HT29 colon it was 102%; in the assay with SNB-75 CNS, 85.1%; in the assay on SNB-19 CNS, 96.1%; in the assay on U251 CNS it was 91.1%; in the assay on PC-3 prostate, 94.1%. Further, the growth with SK-MEL-5 melanoma is 101%; in the assay on UACC-62 melanoma it was 92.7%; with LOX IMVI melanoma, 98.5%; in the assay on SK-MEL-28 melanoma it was 112%.
`O=C1CCCC1[n+]1ccccc1` (stereo not given): the growth with HCT-15 colon is 97.1%; in the assay with HT29 colon, 61.4%; in the assay with SNB-75 CNS it was 86.3%; with SNB-19 CNS it was 103%; in the assay with U251 CNS, 84.4%; in the assay on PC-3 prostate, 81.7%. The growth with SK-MEL-5 melanoma was 104%; in the assay on UACC-62 melanoma it was 96.5%; in the assay on LOX IMVI melanoma, 99%; in the assay on SK-MEL-28 melanoma, 84.3%.
As for `CCN(CC)CCCNc1cc(OC)c(OC)c2cccnc12`, the growth is 72% in the assay with HCT-15 colon; 83.7% in the assay with HT29 colon; 102% in the assay on SNB-75 CNS; 63.5% in the assay on SNB-19 CNS; 52.6% with U251 CNS; 54.8% in the assay with PC-3 prostate. Besides, the growth in the assay on SK-MEL-5 melanoma is 62.4%; in the assay with UACC-62 melanoma, 60.6%; with LOX IMVI melanoma it was 34.2%; in the assay on SK-MEL-28 melanoma, 93.8%.
For the molecule `CC1=C2CC/C(C)=C/CC[C@]3(C)O[C@H]3CC/C(C)=C/[C@H]2OC1`, the growth in the assay on HCT-15 colon was 97.9%; with HT29 colon, 94.7%; in the assay on SNB-75 CNS, 86.6%; with SNB-19 CNS, 98.5%; in the assay with U251 CNS it was 94.7%; with PC-3 prostate, 87.5%. In addition, the growth is 108% in the assay on SK-MEL-5 melanoma, 92.1% with UACC-62 melanoma, 101% in the assay on LOX IMVI melanoma and 96.5% in the assay on SK-MEL-28 melanoma.
Turning to `CCOC(=O)CC[C@H](NC(=O)c1ccc(N(C)Cc2cnc3nc(N)nc(N)c3n2)c2ccccc12)C(=O)OCC`, the growth with HCT-15 colon was 30%; in the assay with HT29 colon it was 12.5%; in the assay on SNB-75 CNS, 76%; with SNB-19 CNS, 33.7%; in the assay on U251 CNS, 33%; in the assay with PC-3 prostate it was 24.3%. In addition, the growth in the assay on SK-MEL-5 melanoma was 23.4%; in the assay with UACC-62 melanoma, 18.5%; in the assay on LOX IMVI melanoma, 17.6%; in the assay with SK-MEL-28 melanoma it was 47.8%.
In the case of `COc1ccc(/C=C2\CN(C(=O)C(Cl)Cl)C/C(=C\c3ccc(OC)c(OC)c3)C2=O)cc1OC`, the growth with HCT-15 colon was -38.9% (active); in the assay on HT29 colon, 10.8%; in the assay on SNB-75 CNS, 10.9%; in the assay with SNB-19 CNS, 6.34% (active); with U251 CNS, -17.4% (active); in the assay with PC-3 prostate it was -7.16% (active). Further, the growth in the assay on SK-MEL-5 melanoma is -58.8% (active); with UACC-62 melanoma, -59.6% (active); in the assay on LOX IMVI melanoma it was -67.8% (active); with SK-MEL-28 melanoma, -8.59% (active).
Consider `COCCn1cc(-c2csc(-c3c[nH]c4ccc(F)cc34)n2)c2cccnc21`, for which the growth in the assay on HCT-15 colon is 14.7%; in the assay on HT29 colon, 11.8%; with SNB-75 CNS, 39.7%; in the assay with SNB-19 CNS it was 58.1%; in the assay with U251 CNS, 32.5%; with PC-3 prostate, 22.5%. The growth with SK-MEL-5 melanoma is 1.53% (active); with UACC-62 melanoma, 42.5%; in the assay with LOX IMVI melanoma it was 21.8%; in the assay with SK-MEL-28 melanoma, 46.6%.
Take `Nc1[nH]nc2nc(-c3ccccc3)n3c4ccccc4nc3c12`: the growth with HCT-15 colon was 101%; with HT29 colon, 104%; in the assay on SNB-75 CNS, 87.7%; in the assay with SNB-19 CNS, 106%; in the assay on U251 CNS it was 102%; with PC-3 prostate, 95.2%. Besides, the growth is 92.8% in the assay on SK-MEL-5 melanoma, 88.7% in the assay on UACC-62 melanoma, 99.7% in the assay with LOX IMVI melanoma and 117% with SK-MEL-28 melanoma.
`C#CCOc1ccc2nc(CCl)c(Cl)c(Nc3cccc(C(F)(F)F)c3)c2c1`: the growth with HCT-15 colon was 36.3%; in the assay on HT29 colon, 75.6%; in the assay on SNB-75 CNS, 70.5%; in the assay on SNB-19 CNS it was 98.5%; in the assay on U251 CNS it was 77.3%; in the assay on PC-3 prostate, 85.1%. For the same molecule, the growth was 58.2% in the assay with SK-MEL-5 melanoma, 71.2% with UACC-62 melanoma, -1.15% (active) with LOX IMVI melanoma and 108% in the assay with SK-MEL-28 melanoma.
Consider `CN(C)c1ccc([C@@H](C(=O)Nc2cccc([N+](=O)[O-])c2)N(C(=O)c2cc3ccccc3[nH]2)c2cccc([N+](=O)[O-])c2)cc1`, for which the growth in the assay with HCT-15 colon was 103%; with HT29 colon it was 101%; in the assay with SNB-75 CNS it was 78.2%; in the assay on SNB-19 CNS it was 97.8%; with U251 CNS it was 88.8%; in the assay on PC-3 prostate, 82.7%. The growth is 97.7% with SK-MEL-5 melanoma, 86.7% in the assay on UACC-62 melanoma, 88% in the assay on LOX IMVI melanoma and 112% in the assay on SK-MEL-28 melanoma.
With `Nc1ccc(Br)cc1C(F)(F)F`, the growth in the assay with HCT-15 colon was 106%; with HT29 colon, 108%; with SNB-75 CNS, 109%; with SNB-19 CNS, 104%; in the assay with U251 CNS it was 109%; in the assay on PC-3 prostate it was 105%. Besides, the growth with SK-MEL-5 melanoma is 103%; in the assay with UACC-62 melanoma, 108%; in the assay with LOX IMVI melanoma, 99.2%; in the assay on SK-MEL-28 melanoma it was 121%.
`Cc1ccc(S(=O)(=O)OC[C@]23CCC(C)(C)C[C@H]2C2=CC[C@@H]4[C@@]5(C)CCCNC(C)(C)[C@@H]5CC[C@@]4(C)[C@]2(C)CC3)cc1`: the growth in the assay with HCT-15 colon was -50.9% (active); with HT29 colon, -59.3% (active); with SNB-75 CNS it was 86.4%; in the assay with SNB-19 CNS it was 85.7%; in the assay with U251 CNS it was -81.1% (active); in the assay on PC-3 prostate, 53.9%. In addition, the growth was 91.5% in the assay on SK-MEL-5 melanoma, 89.7% with UACC-62 melanoma, -87.7% (active) with LOX IMVI melanoma and 99.8% in the assay on SK-MEL-28 melanoma.
